Data on 13 compounds can be found in the supplement of paper PMC7411640.

In this assay the test system is MDA-MB-468. In words: phospho-S6 immunofluorescence (DAPI-normalised), per-plate z-score; higher = higher phospho-S6 signal (less pathway suppression). Particulars: 24 h. As for the experimental part: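 GPCR-targeted compound library (MedChemExpress HY-L006) tested on MDA-MB-468 PTEN-null TNBC cells in 384-well plates at 0.1, 1 or 10 uM, combined with vehicle, GDC0941 450 nM or lapatinib 1 uM, for 24 h. Phospho-S6 (S240/244) immunofluorescence normalised to DAPI and expressed as a per-plate z-score; values are the mean of biological triplicates.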

Each structure is given as a SMILES string. Where a name gives a salt, the structure may show the parent alone.

As to `CN(C)CCN(C)CCc1ccc(Cl)c(Cl)c1` [BD-1047 (dihydrobromide)] (compound 10 µM), the “phospho-S6 immunofluorescence (z-score)” value is, setting by setting: (co-treatment: GDC0941 450 nM) 0.39; (co-treatment: lapatinib 1 uM) -1.41; (co-treatment: vehicle) -0.85.
The like results for `COc1cc2c3c(c1OC)-c1ccccc1C[C@H]3N(C)CC2` [Nuciferine] (compound 10 µM) were, in that order, 0.21, -0.74 and 0.
On to `Cc1cccc(C)c1NC1=NCCCS1` [Xylazine (hydrochloride)] (compound 10 µM), for which the “phospho-S6 immunofluorescence (z-score)” value (co-treatment: GDC0941 450 nM) stood at 0.73, the “phospho-S6 immunofluorescence (z-score)” value (co-treatment: lapatinib 1 uM) worked out at 0.79 and the “phospho-S6 immunofluorescence (z-score)” value (co-treatment: vehicle) was 0.89.
On to `N#Cc1c(Oc2cccc(OS(=O)(=O)CCCC(F)(F)F)c2)cccc1C(F)(F)F` (compound 10 µM), for which the “phospho-S6 immunofluorescence (z-score)” value is -3.05 (co-treatment: GDC0941 450 nM), -2.85 (co-treatment: lapatinib 1 uM) and -5.42 (co-treatment: vehicle).
As to `CC(C)(C)NCC(O)c1cc(Cl)c(N)c(Cl)c1` (centres undefined) [Clenbuterol (hydrochloride)] (compound 10 µM), the “phospho-S6 immunofluorescence (z-score)” value turned out to be 1.42 (co-treatment: GDC0941 450 nM), 1.64 (co-treatment: lapatinib 1 uM) and 0.37 (co-treatment: vehicle).
For the compound `CC(C)C[C@H]1C(=O)N2CCC[C@H]2[C@]2(O)O[C@](NC(=O)[C@@H]3C=C4c5cccc6[nH]c(Br)c(c56)C[C@H]4N(C)C3)(C(C)C)C(=O)N12` [Bromocriptine (mesylate)] (compound 10 µM), the “phospho-S6 immunofluorescence (z-score)” value (co-treatment: GDC0941 450 nM) was -3.83, the “phospho-S6 immunofluorescence (z-score)” value (co-treatment: lapatinib 1 uM) was -3.57 and the “phospho-S6 immunofluorescence (z-score)” value (co-treatment: vehicle) is -1.61.
The like results for `COc1ccc2c(c1)[nH]c1c(C)nccc12` [Harmine] (compound 10 µM) were, in that order, -0.75, -1.57 and -1.55.
Turning to `C=CCN1C[C@H](C(=O)N(CCCN(C)C)C(=O)NCC)C[C@@H]2c3cccc4[nH]cc(c34)C[C@H]21` [Cabergoline] (compound 10 µM), the “phospho-S6 immunofluorescence (z-score)” value was 0.82 (co-treatment: GDC0941 450 nM), -0.33 (co-treatment: lapatinib 1 uM) and -0.33 (co-treatment: vehicle).
`O=C(O[C@H]1C[N+]2(CCCOc3ccccc3)CCC1CC2)C(O)(c1cccs1)c1cccs1` [Aclidinium (Bromide)] (compound 10 µM): the “phospho-S6 immunofluorescence (z-score)” value (co-treatment: GDC0941 450 nM) turned out to be 0.75, the “phospho-S6 immunofluorescence (z-score)” value (co-treatment: lapatinib 1 uM) was 1.09 and the “phospho-S6 immunofluorescence (z-score)” value (co-treatment: vehicle) was -0.87.
`CN(C)C(=O)Oc1cc(OC(=O)N(C)C)cc(C(O)CNC(C)(C)C)c1` (centres undefined) [Bambuterol (hydrochloride)] (compound 10 µM): the “phospho-S6 immunofluorescence (z-score)” value by setting is: (co-treatment: GDC0941 450 nM) -0.5; (co-treatment: lapatinib 1 uM) 0.49; (co-treatment: vehicle) -0.4.
For the compound `COc1ccc2c(c1)[C@]13CCCC[C@@H]1[C@H](C2)N(C)CC3` [Dextromethorphan (hydrobromide hydrate)] (compound 10 µM), the “phospho-S6 immunofluorescence (z-score)” value runs as follows: (co-treatment: GDC0941 450 nM) -0.24; (co-treatment: lapatinib 1 uM) -0.31; (co-treatment: vehicle) 0.42.
Regarding `CC(C)C[C@H](NC(=O)[C@H](Cc1ccccc1)NC(=O)CNC(=O)[C@@H](C)NC(=O)[C@@H](N)Cc1ccc(O)cc1)C(=O)O` [[D-Ala2]leucine-enkephalin] (compound 10 µM), the “phospho-S6 immunofluorescence (z-score)” value was -0.29 (co-treatment: GDC0941 450 nM), 0.01 (co-treatment: lapatinib 1 uM) and 1.34 (co-treatment: vehicle).
On the same counts, the results for `C[N+]1(C)CCCC(OC(=O)C(O)(c2ccccc2)c2ccccc2)C1` (centres undefined) [Mepenzolate (Bromide)] (compound 10 µM) are -0.25, -0.12 and -0.02.
